Laboratory results reported in PubChem BioAssay AID1159580 (chemical genetic matrix, 2015).
Several values for one entry are separate records, joined by “and”; a condition that tells them apart may be missing. Equal values may be shown once. The whole screen tested about 5,500 compounds, of which about 2,000 (36%) were called active. Roughly 18% stayed inconclusive and do not appear here. Cut-off read from the data, not from the text of the source: active = normalized growth mostly below about 0.91 (no sharp cut-off); inconclusive = no clear call, values can overlap the other calls; inactive = mostly above about 0.92. The list shows a part of the results.

Assay: chemical genetic growth profiling, strain panel (AID 1159580);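 note: tested at 20 µM; growth read once vehicle control cultures reached saturation at 30 °C; 1 = growth at the plate median or of vehicle wells; lower values mean less growth of the strain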
Settings: S. cerevisiae deletion strains, growth OD

Measured: normalized growth

CCCCC[C@H](CC(=O)NO)C(=O)N[C@H](C(=O)N1CCC[C@H]1CO)C(C)C
inactive: locus YAL013W, strain DEP1, active compounds read low 0.979 | locus YAL021C, strain ccr4, active compounds read low 1.02 | locus YAL026C, strain drs2, active compounds read low 1.01 | locus YAL030W, strain snc1, active compounds read low 1 | locus YBL061C, strain skt5, active compounds read low 1.01 | locus YBR009C, strain hhf1, active compounds read low 1.02 | locus YBR021W, strain FUR4, active compounds read low 1.04 | locus YBR023C, strain chs3, active compounds read low 1.01 | locus YBR171W, strain sec66, active compounds read low 1.02 | locus YBR229C, strain ROT2, active compounds read low 1 | locus YBR231C, strain swc5, active compounds read low 1.02 | locus YBR279W, strain paf1, active compounds read low 1.02 | locus YCL011C, strain gbp2, active compounds read low 1.01 | locus YCL016C, strain dcc1, active compounds read low 1.01 | locus YCL029C, strain bik1, active compounds read low 1.02 | locus YCL061C, strain MRC1, active compounds read low 1.01 | locus YCL069W, strain vba3, active compounds read low 1.01 | locus YCR088W, strain abp1, active compounds read low 1.01 | locus YDL005C, strain med2, active compounds read low 1.02 | locus YDL035C, strain GPR1, active compounds read low 0.989 | locus YDL040C, strain nat1, active compounds read low 1.02 | locus YDL074C, strain BRE1, active compounds read low 1.02 | locus YDL101C, strain DUN1, active compounds read low 1.02 | locus YDL185W, strain tfp1, active compounds read low 1.01 | locus YDL192W, strain arf1, active compounds read low 1.02 | locus YDR001C, strain nth1, active compounds read low 1.01 | locus YDR069C, strain doa4, active compounds read low 1.03 | locus YDR101C, strain arx1, active compounds read low 1.03 | locus YDR137W, strain rgp1, active compounds read low 0.972 | locus YDR150W, strain NUM1, active compounds read low 1.02 | locus YDR159W, strain sac3, active compounds read low 1.03 | locus YDR162C, strain NBP2, active compounds read low 0.988 | locus YDR195W, strain ref2 1 | locus YDR297W, strain sur2, active compounds read low 1.02 | locus YDR318W, strain mcm21, active compounds read low 1.01 | locus YDR334W, strain swr1, active compounds read low 1.01 | locus YDR335W, strain msn5, active compounds read low 1.02 | locus YDR388W, active compounds read low 1.02 | locus YDR392W, strain spt3, active compounds read low 1.04 | locus YDR502C, strain sam2, active compounds read low 1 | locus YEL003W, strain gim4, active compounds read low 1.02 | locus YEL037C, strain rad23, active compounds read low 1 | locus YEL061C, strain CIN8 (second series), active compounds read low 1.01 | locus YEL061C, strain CIN8, active compounds read low 1.01 | locus YER015W, strain faa2, active compounds read low 1.02 | locus YER016W, strain bim1, active compounds read low 1.01 | locus YER110C, active compounds read low 1.03 | locus YER111C, strain swi4, active compounds read low 1.02 | locus YER155C, strain BEM2 (second series), active compounds read low 1.02 | locus YER155C, strain BEM2, active compounds read low 1.01 | locus YER167W, strain BCK2, active compounds read low 0.999 | locus YFR010W, strain ubp6, active compounds read low 1.01 | locus YGL078C, strain dbp3, active compounds read low 1.02 | locus YGL086W, strain mad1, active compounds read low 1.01 | locus YGL167C, strain pmr1, active compounds read low 1.01 | locus YGL173C, strain kem1, active compounds read low 1.03 | locus YGL227W, strain vid30, active compounds read low 1.02 | locus YGL240W, strain doc1, active compounds read low 1.03 | locus YGL248W, strain PDE1, active compounds read low 1.02 | locus YGL253W, strain hxk2, active compounds read low 1.01 | locus YGR078C, strain PAC10, active compounds read low 1.01 | locus YGR135W, strain pre9, active compounds read low 1.01 | locus YGR252W, strain gcn5, active compounds read low 1.02 | locus YHR013C, strain ard1, active compounds read low 1.03 | locus YHR027C, strain rpn1, active compounds read low 1.02 | locus YHR030C, strain SLT2, active compounds read low 1.01 and 0.992 | locus YHR079C, strain IRE1 (second series), active compounds read low 1.03 | locus YHR079C, strain IRE1, active compounds read low 0.973 | locus YHR094C, strain hxt1, active compounds read low 1.01 | locus YHR129C, strain ARP1, active compounds read low 1.02 | locus YHR142W, strain chs7, active compounds read low 1.01 | locus YHR200W, strain rpn10, active compounds read low 1.01 | locus YIL066C, strain RNR3, active compounds read low 0.999 | locus YIL073C, strain SPO22, active compounds read low 1.06 | locus YIL125W, strain kgd1, active compounds read low 1.02 | locus YIR030C, strain dcg1, active compounds read low 1.02 | locus YJL092W, strain hpr5, active compounds read low 1.01 | locus YJL095W, strain BCK1 (second series), active compounds read low 1.02 | locus YJL095W, strain BCK1, active compounds read low 1.02 and 0.977 | locus YJL115W, strain asf1, active compounds read low 1 | locus YJL129C, strain trk1, active compounds read low 1.03 | locus YJL134W, strain LCB3, active compounds read low 1.01 | locus YJL154C, strain vps35, active compounds read low 1 | locus YJL164C, strain tpk1, active compounds read low 1.03 | locus YJL166W, strain qcr8, active compounds read low 1.02 | locus YJL168C, strain set2, active compounds read low 1.01 | locus YJL187C, strain SWE1 (second series), active compounds read low 1.04 | locus YJL187C, strain SWE1, active compounds read low 1.02
